From PubChem BioAssay (NCATS)
A number with no mark means an inactive call. Inconclusive results are not listed. Where a call stands in place of a potency, no number is given. For part of these data: Potency and affinity values are given separately. Active and inactive are the calls of the source. Unless noted, no rule for the calls is given here.

How the values were obtained:
[1] = Ebola virus entry assay, green fluorescence channel
[2] = Ebola virus entry assay, blue channel fluorescence
[3] = Ebola virus entry assay, ratio channel
[4] = Ebola virus entry assay, reporter ratio channel; Channel type: primary
[5] = Ebola virus entry assay, blue channel (ratio component)
[6] = qHTS assay for measurement of the activity of small molecule inhibitors on Zika virus induced Caspase-3 activity in human iPSC derived neural progenitor cells (hNPCs) (AID 1224857; active = well fitted inhibition curve with a large enough effect; also: nearly all actives have a fitted effect of over 65% in size); details: hNPCs ZIKV-induced caspase-3/7, Caspase-Glo luminescence, 6 h; series mostly up to 45.7 µM
In short: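 Percent inhibition of virus-induced caspase-3/7 luminescence (Caspase-Glo), scaled between uninfected cells and Zika-infected cells. hNPCs received compound 1 hr before ZIKV at 2 FFU/cell, with 6 hours infection at 37 C.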

[7] = qHTS assay for measurement of the activity of small molecule inhibitors on Zika virus induced Caspase-3 activity in human astrocytoma cells (AID 1224859; active = well fitted inhibition curve with a large enough effect); details: SNB-19 ZIKV-induced caspase-3/7, luminescence, 6 h; series mostly up to 45.7 µM
In short: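 Luminescent caspase-3/7 read-out (30 min reagent, room temperature) in human SNB-19 cells infected 6 h with ZIKV (2 FFU/cell) after 1 h compound pre-incubation; Data were normalised to uninfected and infected wells.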

Row | Compound | efficacy [1] [%] | outcome [2] | outcome [3] | outcome [4] | outcome [5] | AC50 [3] | AC50 [4] | Potency [6] | outcome [7] | AC50 [2]
1 | O=C(Cn1ccnc1[N+](=O)[O-])NCCO | -27.8 | inactive | inactive | inactive | inactive |  |  |  |  | 
2 | C[C@]12CC[C@H]3[C@@H](CCC4=CC(=O)CC[C@@]43C)[C@@H]1CC[C@@H]2C(=O)CO | 61.9 | inactive | inactive | inactive | inactive |  |  |  |  | 
3 | CCNC(=O)NCCCOc1cccc(CN2CCCCC2)c1 | 42.2 | inactive | inactive | inactive | inactive |  |  |  |  | 
4 | Cc1nc2ccccc2c(=O)n1-c1ccccc1Cl | 30.7 | inactive |  |  | inactive | 20 µM (active) | 20 µM (active) | inactive | inactive | 
5 | COc1cc(NS(=O)(=O)c2ccc(N)cc2)nc(OC)n1 | 31.6 | inactive | inactive | inactive | inactive |  |  |  |  | 
6 | O=Cc1ccccc1C=O | -22.6 | inactive | inactive | inactive | inactive |  |  |  |  | 
7 | C[C@]12CCC(=O)C=C1[C@@H]1C[C@@H]1[C@H]1[C@@H]3[C@@H]4C[C@@H]4[C@@]4(CCC(=O)O4)[C@@]3(C)CC[C@@H]12 | 65.1 | inactive | inactive |  | inactive |  | 39.8 µM (active) |  |  | 
8 | C#C[C@]1(O)C=C[C@H]2[C@@H]3CCC4=CC(=O)CC[C@@H]4[C@H]3CC[C@@]21CC | 51.7 | inactive | inactive | inactive | inactive |  |  | inactive | inactive | 
9 | Clc1ccc(CO/N=C(\Cn2ccnc2)c2ccc(Cl)cc2Cl)c(Cl)c1 | -155 |  | inactive |  |  |  | 31.6 µM (active) | inactive | inactive | 28.2 µM (active)
10 | C[C@@H]1CC[C@H]2[C@@H](C)C(=O)O[C@@H]3O[C@@]4(C)CC[C@@H]1[C@]32OO4 | 76.3 | inactive | inactive | inactive | inactive |  |  | inactive | inactive | 
11 | CC(Cc1ccccc1)NCCCCl (configuration not stated) | 66.3 |  |  |  |  | 35.5 µM (active) | 35.5 µM (active) | inactive | inactive | 22.4 µM (active)
12 | OC(c1ccccc1)(c1ccccc1)C1CCNCC1 | 37.5 |  |  |  |  | 15.8 µM (active) | 15.8 µM (active) | inactive | inactive | 20 µM (active)
13 | CCC(=O)OC1(c2ccccc2)CCN(C)CC1 | 69.7 |  | inactive |  |  |  | 31.6 µM (active) | inactive | inactive | 31.6 µM (active)
14 | CC(=O)OC1(c2ccccc2)CCN(CCc2ccccc2)CC1 | 56.2 |  |  |  |  | 31.6 µM (active) | 31.6 µM (active) | inactive | inactive | 31.6 µM (active)
15 | c1ccc2c(c1)Sc1ccccc1N2CC1CN2CCC1CC2 (configuration not stated) | -241 |  |  |  |  | 3.98 µM (active) | 3.98 µM (active) | inactive | inactive | 5.01 µM (active)
16 | C[C@H](CN1CCOCC1)C(C(=O)N1CCCC1)(c1ccccc1)c1ccccc1 | 92.9 |  | inactive |  |  |  | 44.7 µM (active) | inactive | inactive | 35.5 µM (active)
17 | Cc1nnc2n1-c1sc(CCc3ccc(CC(C)C)cc3)cc1C(c1ccccc1Cl)=NC2C (configuration not stated) | 144 |  |  |  |  | 31.6 µM (active) | 31.6 µM (active) | inactive | inactive | 39.8 µM (active)
18 | O=C(CCCN1CCC(n2c(=O)[nH]c3ccccc32)CC1)c1ccc(F)cc1 | 109 |  |  |  |  | 25.1 µM (active) | 25.1 µM (active) | inactive | inactive | 25.1 µM (active)
19 | CCC(=O)C(CCN(C)C)(c1ccccc1)c1ccccc1 | 68.8 |  |  |  |  | 31.6 µM (active) | 31.6 µM (active) | inactive | inactive | 28.2 µM (active)
20 | CCOC(=O)C1(c2ccccc2)CCN(CCc2ccc(N)cc2)CC1 | 105 |  |  |  |  | 20 µM (active) | 20 µM (active) | inactive | inactive | 28.2 µM (active)
21 | CCC1(c2cccc(O)c2)CCCCN(C)C1 (configuration not stated) | 34.9 |  | inactive |  |  |  | 39.8 µM (active) | inactive | inactive | 20 µM (active)
22 | CC[C@H]1C[C@@H]2C[C@H]3c4[nH]c5ccc(OC)cc5c4CCN(C2)[C@@H]13 | 66.1 |  |  |  |  | 39.8 µM (active) | 39.8 µM (active) | inactive | inactive | 31.6 µM (active)
23 | CC(Cc1ccccc1)NCc1ccccc1Cl (configuration not stated) | -110 |  |  |  |  | 14.1 µM (active) | 14.1 µM (active) | inactive | inactive | 14.1 µM (active)
24 | CC(C(O)c1ccccc1)N(C)C/C=C/c1ccccc1 (configuration not stated) | 90.1 |  | inactive |  |  |  | 35.5 µM (active) | inactive | inactive | 22.4 µM (active)
25 | Cc1nnc2n1-c1sc(CCC(=O)N3CCOCC3)cc1C(c1ccccc1Cl)=NC2 | 52.3 | inactive | inactive | inactive |  |  |  | inactive | inactive | 
